Source: PubChem (The Scripps Research Institute Molecular Screening Center)
PKA-R1A activ – activates the PKA-R1A holoenzyme complex; P00514+P68181; PKA-R1A dissociation, Cy5-IP20 fluorescence polarization; scaled: DMSO 0%, 113 µM cGMP 100%; activation, % at 11.4 µM; 340,000 tested, 0.083% active;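 active = percent activation above the mean of all tested compounds plus 3 SD, cut at about 19% in these data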;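 also: higher means more PKAc released from R1A so a rise in polarization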
eLon inh – inhibitors of E. coli Lon protease. inhibition, % at 7.94 µM. AID 602123. purified E. coli Lon protease, fluorescence polarization. 360,000 tested, 0.42% active. P0A9M0; in the data active = inhibition above about 13%, passing the limit was not always enough;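 also: 0% = enzyme with probe and DMSO and 100% = no enzyme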
Target sequence (P0A9M0 whole entry, looked up): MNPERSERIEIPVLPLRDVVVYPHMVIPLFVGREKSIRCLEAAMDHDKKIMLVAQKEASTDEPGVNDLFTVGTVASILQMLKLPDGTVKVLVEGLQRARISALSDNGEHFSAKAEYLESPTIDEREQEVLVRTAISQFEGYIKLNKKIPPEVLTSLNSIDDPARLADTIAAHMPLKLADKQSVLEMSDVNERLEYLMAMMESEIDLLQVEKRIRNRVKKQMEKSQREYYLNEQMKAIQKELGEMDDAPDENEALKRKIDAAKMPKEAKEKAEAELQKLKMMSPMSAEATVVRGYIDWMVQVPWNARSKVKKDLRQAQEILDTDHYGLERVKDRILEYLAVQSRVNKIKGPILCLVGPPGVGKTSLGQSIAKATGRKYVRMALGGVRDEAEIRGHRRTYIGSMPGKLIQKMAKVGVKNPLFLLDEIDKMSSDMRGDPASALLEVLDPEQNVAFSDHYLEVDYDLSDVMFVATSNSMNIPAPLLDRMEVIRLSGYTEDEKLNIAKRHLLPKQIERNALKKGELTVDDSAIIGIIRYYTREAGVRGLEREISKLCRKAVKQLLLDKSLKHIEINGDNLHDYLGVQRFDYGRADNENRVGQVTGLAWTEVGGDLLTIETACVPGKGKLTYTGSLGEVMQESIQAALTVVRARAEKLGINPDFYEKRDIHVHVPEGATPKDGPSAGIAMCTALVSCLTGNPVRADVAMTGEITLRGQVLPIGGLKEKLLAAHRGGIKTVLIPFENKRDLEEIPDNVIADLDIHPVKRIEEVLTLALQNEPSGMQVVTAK
PKA-R2B act – activates the human PKA-R2B holoenzyme complex; P22694+P31323; PKA-R2B holoenzyme dissociation, Cy5-IP20 fluorescence polarization; R2B truncated from residue 108, S112A mutant; 0% DMSO only, 100% 113 µM cGMP; activation, % at 11.4 µM; 340,000 tested, 0.079% active; AID 504700;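 active = activation above a cutoff set at the mean over all compounds plus 3 SD, cut at about 18% in these data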;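 also: higher means more holoenzyme dissociation and a rise in polarization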
IDE act – IDE (human) activation, cell-based; P14735; HEK cells, FAbeta-B cleavage, fluorescence polarization; 0% vehicle, 100% cell-free pure enzyme wells; activation, % at 5.96 µM; 340,000 tested, 0.073% active; AID 493087;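 active = activation above the mean of all tested compounds plus 3 SD, set per screening campaign, cut at about 17% in these data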
IDE inh – inhibits human insulin-degrading enzyme in HEK cells; P14735; FAbetaB cleavage, fluorescence polarization; inhibition, % at 5.59 µM; 320,000 tested, 0.41% active; AID 434962;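 active = percent inhibition above the average of all tested compounds plus 3 SD, set per screening campaign, cut at about 16% in these data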;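 also: IDE supplied by intact live HEK cells; FP after avidin binding of uncleaved biotin substrate so inhibition keeps polarization high; 0% = DMSO wells and 100% = 60 µM reference IDE inhibitor Ii1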
Rin1 Abl inh – human Rin1-Abl interaction inhibition; TR-FRET Rin1/Abl binding, biochemical; inhibition, % at 7.35 µM; 360,000 tested, 0.4% active; AID 588664; in the data active = inhibition above about 5%, passing the limit was not always enough
Rin1 Abl conf – confirmation of inhibitors of human Rin1-Abl interaction; inhibition, % at 7.35 µM; 1,300 tested, 49% active; AID 602124; shares compounds with Rin1 Abl inh; TR-FRET Rin1-Abl binding, purified proteins
GFP quench – quenches GFP fluorescence, counter-screen for Rin1-Abl inhibitors | shares compounds with Rin1 Abl inh | inhibitors/quenchers counterscreen | AID 602125 | 1,300 tested, 8.5% active | inhibition, % at 6.75 µM;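 also: ABL1-eGFP fusion protein alone without its partner RIN1-SBP; 0% = protein with vehicle and 100% = wells lacking protein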
GFP quench DR – counter-screen for Rin1-Abl inhibitors: GFP quenchers, dose response. IC50, µM. shares compounds with Rin1 Abl inh. GFP fluorescence interference/quenching counterscreen. 230 tested, under 10 active; call rule not given here;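 also: ABL1-eGFP fusion protein alone without its RIN1 binding partner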
Starred values were filed as active, the others as inactive; . = no result given. The list is not random: actives were taken first. Their share in the collection is about 1.3%. Rule as the data show it, unless noted: active = inhibition above about 6.5%; inactive = the rest.

SMILES	PKA-R1A activ	eLon inh	PKA-R2B act	IDE act	IDE inh	Rin1 Abl inh	Rin1 Abl conf	GFP quench	others
CCOC(=O)C1CCCN(C(=O)/C=C/c2ccccc2)CC1 (stereo unspecified)	.	1.3	.	.	.	-6.5	.	.
O=C(C(Cl)Cl)N1CCN(Cc2ccc3c(c2)OCO3)CC1	1.5	-7.5	-2.2	1.2	-4.3	6.9*	3.0	2.0
COc1cc(CNCCc2ccccc2F)ccc1OCc1ccc(Cl)nc1	-9.8	3.4	8.1	-0.4	1.3	7.5*	7.2*	-1.6
CCOc1ccc(-c2nnc(N3CCOCC3)c3ccccc23)cc1	-4.4	-2.3	-1.9	-0.4	.	12.0*	6.7*	-0.7
O=C(Nc1ccc(Br)cc1)c1ccc(F)c(S(=O)(=O)NCc2cccs2)c1	-15.3	-2.2	-1.9	4.4	3.0	-5.5	.	.
COc1ccc2[nH]c3c(c2c1)CCNC3=O	6.3	-7.0	-6.1	0.7	7.1	-2.5	.	.
CC(NS(=O)(=O)c1ccc2c(c1)CC(C)N2C(=O)C1CC1)c1ccccc1 (stereo unspecified)	-0.8	-3.6	-1.4	2.5	-3.4	9.5*	-1.3	-0.8
Cc1ccc(C2OC34CCCCCC3C(C#N)(C(=N)O4)C2(C#N)C#N)cc1 (stereo unspecified)	-11.3	16.4	-1.7	4.9	-2.4	-1.7	.	.
COC(=O)CCCCC1SCC2NC(=O)NC21 (stereo unspecified)	-9.4	-6.0	-3.6	-6.2	2.0	11.9*	16.1*	0.5
Nc1nc2c(nc(N3CCCCC3)n2[C@@H]2O[C@H](CO)[C@@H](O)[C@H]2O)c(=O)[nH]1	-9.9	-15.3	2.6	2.4	3.2	0.2	.	.
CN(C)S(=O)(=O)c1ccc(NC(=O)COc2ncnc3c2cnn3-c2ccccc2)cc1	-1.1	-6.5	-5.0	4.6	3.5	6.8*	5.0	2.5
CCOC(=O)c1ccc(NC(=O)[C@@H](NC(N)=O)C(C)C)cc1	-3.2	-3.7	4.6	2.4	-1.6	-0.5	.	.
Cc1ccc(-n2c(SCc3cc(=O)n4ccsc4n3)nnc2-c2cccnc2)c(C)c1	1.2	8.5	1.0	-11.4	4.7	16.6*	19.2*	-0.2	GFP quench DR=>67.5
O=C(O)CCCC[C@@H]1SC[C@@H]2NC(=O)N[C@@H]21	-0.6	-7.4	-0.8	64.5*	-29.0	83.9*	92.9*	-0.6	GFP quench DR=>67.6
CCn1c(SCC(=O)Nc2cccc(C)c2)nc2nc3c(cc2c1=O)COC(C)(C)C3	-13.6	-5.8	0.6	-3.5	13.4	7.5*	12.6*	-0.4
CCc1nc(-c2ccc(C)nc2OC)no1	-4.5	7.1	-9.0	3.3	2.3	-0.4	.	.
CCOC(=O)c1ccc(NC(=O)CN(C)S(=O)(=O)c2ccc(OC)cc2)cc1	-3.0	-5.2	2.4	1.0	4.6	8.0*	-2.1	-1.1
Cc1ccc(Cl)cc1N1CCN(C(=O)COc2ccc(S(=O)(=O)NC(C)C)cc2)CC1	1.4	-5.6	-5.5	1.2	1.6	-0.4	.	.
COc1cc(Br)cc(CNc2ccc(F)c([N+](=O)[O-])c2)c1O	-3.7	6.7	-3.1	-3.5	8.5	0.2	.	.
COc1cc(CNCCc2ccc(F)cc2)ccc1OCc1ccc(Cl)nc1	-5.3	1.8	-8.0	3.1	4.4	12.0*	11.4*	0.6
CCc1ccc(C(O)c2ncc(-c3ccc4ccccc4c3)[nH]2)cc1 (stereo unspecified)	.	-7.8	.	.	.	-0.1	.	.
